Assays:
[1] = molecular target: Sphingosine kinase 1 (Homo sapiens) (UniProt Q9NYA1); conditions: at 1 µM;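 further: mean SPHK1 inhibition value reported from the GSK PKIS kinase panel screen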
[2] = molecular target: T1, Sphingosine kinase 2 (Homo sapiens) (UniProt Q9NRA0); conditions: at 0.1 µM
T1 sequence (whole entry): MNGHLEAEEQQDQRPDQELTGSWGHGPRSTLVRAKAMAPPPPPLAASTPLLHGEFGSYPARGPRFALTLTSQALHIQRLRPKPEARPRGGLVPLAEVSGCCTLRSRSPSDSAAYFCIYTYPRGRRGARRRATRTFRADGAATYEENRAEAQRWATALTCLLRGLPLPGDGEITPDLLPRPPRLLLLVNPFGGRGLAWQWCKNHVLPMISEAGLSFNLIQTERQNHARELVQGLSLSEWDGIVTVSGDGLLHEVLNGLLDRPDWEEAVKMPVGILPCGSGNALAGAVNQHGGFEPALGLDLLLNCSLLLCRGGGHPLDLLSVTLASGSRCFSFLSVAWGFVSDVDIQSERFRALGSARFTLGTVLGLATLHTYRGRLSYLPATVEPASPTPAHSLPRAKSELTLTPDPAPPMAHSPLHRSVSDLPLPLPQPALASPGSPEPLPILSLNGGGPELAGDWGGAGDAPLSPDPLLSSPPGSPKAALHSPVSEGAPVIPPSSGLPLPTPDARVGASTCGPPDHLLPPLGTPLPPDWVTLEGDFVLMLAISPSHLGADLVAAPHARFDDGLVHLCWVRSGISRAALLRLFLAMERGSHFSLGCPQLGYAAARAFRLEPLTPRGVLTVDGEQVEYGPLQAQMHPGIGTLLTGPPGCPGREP

[3] = molecular target: T1, Sphingosine kinase 2 (Homo sapiens); conditions: at 1 µM
[4] = molecular target: Casein kinase II subunit alpha (Homo sapiens) (UniProt P68400); conditions: at 0.1 µM
Sequence of Casein kinase II subunit alpha (Homo sapiens) (P68400 whole entry, looked up): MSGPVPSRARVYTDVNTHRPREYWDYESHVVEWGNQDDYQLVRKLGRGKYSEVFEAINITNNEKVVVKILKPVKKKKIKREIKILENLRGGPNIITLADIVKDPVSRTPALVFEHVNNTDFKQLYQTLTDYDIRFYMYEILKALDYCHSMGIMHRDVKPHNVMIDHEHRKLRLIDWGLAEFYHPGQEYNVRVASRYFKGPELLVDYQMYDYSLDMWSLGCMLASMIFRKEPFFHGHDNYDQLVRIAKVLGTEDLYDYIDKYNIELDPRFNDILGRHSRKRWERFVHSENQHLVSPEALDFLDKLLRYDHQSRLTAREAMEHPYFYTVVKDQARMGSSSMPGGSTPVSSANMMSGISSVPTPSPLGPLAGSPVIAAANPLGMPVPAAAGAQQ

[5] = molecular target: Casein kinase II subunit alpha (Homo sapiens) (UniProt P68400); conditions: at 1 µM
[6] = molecular target: T2, Inhibitor of nuclear factor kappa-B kinase subunit alpha (Homo sapiens) (UniProt O15111); conditions: at 0.1 µM
T2 sequence (whole entry): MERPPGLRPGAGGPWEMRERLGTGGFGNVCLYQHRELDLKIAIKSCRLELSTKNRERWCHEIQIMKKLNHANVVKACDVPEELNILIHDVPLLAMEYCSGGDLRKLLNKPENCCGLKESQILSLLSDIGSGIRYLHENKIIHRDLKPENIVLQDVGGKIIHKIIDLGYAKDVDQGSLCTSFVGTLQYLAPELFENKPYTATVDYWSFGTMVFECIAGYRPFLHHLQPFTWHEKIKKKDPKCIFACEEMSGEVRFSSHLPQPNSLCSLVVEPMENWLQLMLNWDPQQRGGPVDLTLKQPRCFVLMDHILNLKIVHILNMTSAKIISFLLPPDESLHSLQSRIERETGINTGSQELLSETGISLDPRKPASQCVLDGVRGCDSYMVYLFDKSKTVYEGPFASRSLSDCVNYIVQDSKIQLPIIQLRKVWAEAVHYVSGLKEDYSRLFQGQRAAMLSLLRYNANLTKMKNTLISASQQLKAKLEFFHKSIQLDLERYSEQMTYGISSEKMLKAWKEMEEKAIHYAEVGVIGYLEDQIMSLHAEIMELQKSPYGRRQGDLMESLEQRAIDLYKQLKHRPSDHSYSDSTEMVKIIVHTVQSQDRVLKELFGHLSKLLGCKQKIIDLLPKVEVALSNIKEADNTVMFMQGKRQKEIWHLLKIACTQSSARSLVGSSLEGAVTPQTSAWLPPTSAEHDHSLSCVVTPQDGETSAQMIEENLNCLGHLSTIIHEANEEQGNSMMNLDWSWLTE

[7] = molecular target: T2, Inhibitor of nuclear factor kappa-B kinase subunit alpha (Homo sapiens); conditions: at 1 µM
[8] = molecular target: T3, Inhibitor of nuclear factor kappa-B kinase subunit beta (Homo sapiens) (UniProt O14920); conditions: at 0.1 µM
T3 sequence (whole entry): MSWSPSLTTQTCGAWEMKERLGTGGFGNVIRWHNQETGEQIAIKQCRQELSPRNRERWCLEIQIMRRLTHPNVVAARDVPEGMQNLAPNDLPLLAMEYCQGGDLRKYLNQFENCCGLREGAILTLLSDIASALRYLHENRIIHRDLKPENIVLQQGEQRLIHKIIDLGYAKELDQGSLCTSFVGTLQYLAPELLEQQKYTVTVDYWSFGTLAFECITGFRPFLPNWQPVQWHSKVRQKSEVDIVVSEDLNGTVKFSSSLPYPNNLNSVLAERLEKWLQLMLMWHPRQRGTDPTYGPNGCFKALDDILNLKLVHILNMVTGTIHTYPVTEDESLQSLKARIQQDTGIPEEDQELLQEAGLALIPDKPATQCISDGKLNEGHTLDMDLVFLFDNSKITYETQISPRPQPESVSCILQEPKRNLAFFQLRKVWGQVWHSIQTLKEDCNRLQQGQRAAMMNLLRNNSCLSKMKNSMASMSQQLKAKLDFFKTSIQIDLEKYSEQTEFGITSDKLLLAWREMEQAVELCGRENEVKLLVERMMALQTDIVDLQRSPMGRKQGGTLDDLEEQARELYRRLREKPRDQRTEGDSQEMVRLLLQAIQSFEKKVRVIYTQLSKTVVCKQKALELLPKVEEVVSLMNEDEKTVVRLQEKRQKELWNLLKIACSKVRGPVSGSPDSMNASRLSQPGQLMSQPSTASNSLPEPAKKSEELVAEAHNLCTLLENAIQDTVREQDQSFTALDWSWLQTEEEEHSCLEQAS

[9] = molecular target: T3, Inhibitor of nuclear factor kappa-B kinase subunit beta (Homo sapiens); conditions: at 1 µM
[10] = molecular target: T4, Inhibitor of nuclear factor kappa-B kinase subunit epsilon (Homo sapiens) (UniProt Q14164); conditions: at 0.1 µM
T4 sequence (whole entry): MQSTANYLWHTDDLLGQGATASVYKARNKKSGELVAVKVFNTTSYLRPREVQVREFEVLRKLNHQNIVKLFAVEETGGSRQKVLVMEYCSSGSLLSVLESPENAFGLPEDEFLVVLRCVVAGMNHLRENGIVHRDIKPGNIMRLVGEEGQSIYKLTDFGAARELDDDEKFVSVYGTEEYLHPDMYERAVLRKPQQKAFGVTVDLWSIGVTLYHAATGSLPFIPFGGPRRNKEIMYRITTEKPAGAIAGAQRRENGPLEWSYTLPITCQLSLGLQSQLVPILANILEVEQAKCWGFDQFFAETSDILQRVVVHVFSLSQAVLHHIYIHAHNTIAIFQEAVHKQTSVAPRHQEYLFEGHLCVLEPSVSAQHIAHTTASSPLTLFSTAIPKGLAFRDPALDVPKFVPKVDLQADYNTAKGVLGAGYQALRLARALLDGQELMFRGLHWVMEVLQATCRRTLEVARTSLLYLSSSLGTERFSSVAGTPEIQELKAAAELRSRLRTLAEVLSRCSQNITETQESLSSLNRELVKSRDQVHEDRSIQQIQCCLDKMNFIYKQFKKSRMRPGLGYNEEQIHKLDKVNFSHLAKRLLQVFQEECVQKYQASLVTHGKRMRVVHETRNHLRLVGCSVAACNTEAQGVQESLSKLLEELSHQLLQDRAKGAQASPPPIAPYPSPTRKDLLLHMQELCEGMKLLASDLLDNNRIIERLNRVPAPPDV

[11] = molecular target: T4, Inhibitor of nuclear factor kappa-B kinase subunit epsilon (Homo sapiens); conditions: at 1 µM
[12] = molecular target: T5, Serine/threonine-protein kinase Nek1 (Homo sapiens) (UniProt Q96PY6); conditions: at 0.1 µM
T5 sequence (whole entry): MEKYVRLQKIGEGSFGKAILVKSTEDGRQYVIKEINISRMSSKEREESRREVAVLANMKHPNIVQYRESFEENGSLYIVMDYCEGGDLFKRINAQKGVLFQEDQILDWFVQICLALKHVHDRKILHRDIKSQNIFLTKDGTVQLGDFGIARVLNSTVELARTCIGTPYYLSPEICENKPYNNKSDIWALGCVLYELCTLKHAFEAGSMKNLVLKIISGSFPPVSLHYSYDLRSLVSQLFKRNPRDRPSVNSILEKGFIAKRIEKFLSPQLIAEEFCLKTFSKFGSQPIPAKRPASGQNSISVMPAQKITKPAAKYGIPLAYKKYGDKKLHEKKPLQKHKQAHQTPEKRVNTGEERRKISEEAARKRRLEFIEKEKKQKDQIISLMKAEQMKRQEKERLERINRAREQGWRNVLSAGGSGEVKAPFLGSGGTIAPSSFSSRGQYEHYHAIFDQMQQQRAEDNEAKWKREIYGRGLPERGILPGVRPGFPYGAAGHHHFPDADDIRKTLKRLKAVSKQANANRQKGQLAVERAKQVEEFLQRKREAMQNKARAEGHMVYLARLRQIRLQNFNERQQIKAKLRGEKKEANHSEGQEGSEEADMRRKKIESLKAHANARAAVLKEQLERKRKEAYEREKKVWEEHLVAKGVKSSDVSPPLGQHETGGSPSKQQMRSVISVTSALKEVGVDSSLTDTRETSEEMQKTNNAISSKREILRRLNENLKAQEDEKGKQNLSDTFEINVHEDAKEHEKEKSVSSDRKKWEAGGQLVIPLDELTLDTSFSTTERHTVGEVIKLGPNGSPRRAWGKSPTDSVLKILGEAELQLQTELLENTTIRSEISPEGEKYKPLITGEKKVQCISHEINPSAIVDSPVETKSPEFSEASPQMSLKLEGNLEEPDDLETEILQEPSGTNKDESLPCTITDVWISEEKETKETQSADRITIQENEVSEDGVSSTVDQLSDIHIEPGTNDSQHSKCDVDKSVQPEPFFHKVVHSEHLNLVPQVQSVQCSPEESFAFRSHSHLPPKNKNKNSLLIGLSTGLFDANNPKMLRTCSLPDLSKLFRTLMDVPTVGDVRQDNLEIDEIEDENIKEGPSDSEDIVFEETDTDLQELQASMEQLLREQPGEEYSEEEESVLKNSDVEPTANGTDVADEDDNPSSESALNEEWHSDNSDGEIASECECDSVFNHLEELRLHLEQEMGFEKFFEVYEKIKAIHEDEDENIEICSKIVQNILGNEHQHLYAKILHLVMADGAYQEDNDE

[13] = molecular target: T5, Serine/threonine-protein kinase Nek1 (Homo sapiens); conditions: at 1 µM
[14] = molecular target: T6, Serine/threonine-protein kinase Nek2 (Homo sapiens) (UniProt P51955); conditions: at 0.1 µM
T6 sequence (whole entry): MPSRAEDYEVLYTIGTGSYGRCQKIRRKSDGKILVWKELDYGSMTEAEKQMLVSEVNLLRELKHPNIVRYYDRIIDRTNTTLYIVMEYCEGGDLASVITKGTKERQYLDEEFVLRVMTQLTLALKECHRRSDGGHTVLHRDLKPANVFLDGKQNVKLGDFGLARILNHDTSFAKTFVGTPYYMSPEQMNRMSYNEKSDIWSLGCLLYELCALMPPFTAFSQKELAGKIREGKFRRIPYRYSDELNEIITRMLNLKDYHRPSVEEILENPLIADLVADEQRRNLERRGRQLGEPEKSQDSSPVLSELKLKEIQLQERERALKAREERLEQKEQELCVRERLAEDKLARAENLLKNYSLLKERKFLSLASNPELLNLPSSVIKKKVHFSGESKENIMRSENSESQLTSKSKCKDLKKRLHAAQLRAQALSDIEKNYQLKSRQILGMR

[15] = molecular target: T6, Serine/threonine-protein kinase Nek2 (Homo sapiens); conditions: at 1 µM
[16] = molecular target: Serine/threonine-protein kinase Nek6 (Homo sapiens) (UniProt Q9HC98); conditions: at 0.1 µM
Sequence of Serine/threonine-protein kinase Nek6 (Homo sapiens) (Q9HC98 whole entry): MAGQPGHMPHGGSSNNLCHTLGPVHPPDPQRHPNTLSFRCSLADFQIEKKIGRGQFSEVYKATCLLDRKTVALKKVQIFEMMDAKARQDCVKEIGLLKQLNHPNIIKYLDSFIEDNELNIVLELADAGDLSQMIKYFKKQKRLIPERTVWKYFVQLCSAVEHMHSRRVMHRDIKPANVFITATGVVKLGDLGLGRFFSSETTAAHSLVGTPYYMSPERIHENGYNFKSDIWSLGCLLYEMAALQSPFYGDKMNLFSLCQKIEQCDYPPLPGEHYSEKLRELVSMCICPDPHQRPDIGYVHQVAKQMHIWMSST

[17] = molecular target: Serine/threonine-protein kinase Nek6 (Homo sapiens) (UniProt Q9HC98); conditions: at 1 µM
[18] = molecular target: Serine/threonine-protein kinase Nek7 (Homo sapiens) (UniProt Q8TDX7); conditions: at 0.1 µM
Sequence of Serine/threonine-protein kinase Nek7 (Homo sapiens) (Q8TDX7 whole entry, looked up): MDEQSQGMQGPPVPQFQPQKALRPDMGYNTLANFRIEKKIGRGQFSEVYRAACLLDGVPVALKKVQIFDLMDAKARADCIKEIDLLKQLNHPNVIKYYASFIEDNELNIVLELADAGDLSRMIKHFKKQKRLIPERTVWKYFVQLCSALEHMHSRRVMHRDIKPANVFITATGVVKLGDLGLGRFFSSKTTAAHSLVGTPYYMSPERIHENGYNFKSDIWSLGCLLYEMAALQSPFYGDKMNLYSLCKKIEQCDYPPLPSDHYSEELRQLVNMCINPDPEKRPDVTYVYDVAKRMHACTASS

[19] = molecular target: Serine/threonine-protein kinase Nek7 (Homo sapiens) (UniProt Q8TDX7); conditions: at 1 µM
[20] = molecular target: T7, Serine/threonine-protein kinase Nek9 (Homo sapiens) (UniProt Q8TD19); conditions: at 0.1 µM;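 further: reported value is the mean percent inhibition of NEK9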
T7 sequence (whole entry): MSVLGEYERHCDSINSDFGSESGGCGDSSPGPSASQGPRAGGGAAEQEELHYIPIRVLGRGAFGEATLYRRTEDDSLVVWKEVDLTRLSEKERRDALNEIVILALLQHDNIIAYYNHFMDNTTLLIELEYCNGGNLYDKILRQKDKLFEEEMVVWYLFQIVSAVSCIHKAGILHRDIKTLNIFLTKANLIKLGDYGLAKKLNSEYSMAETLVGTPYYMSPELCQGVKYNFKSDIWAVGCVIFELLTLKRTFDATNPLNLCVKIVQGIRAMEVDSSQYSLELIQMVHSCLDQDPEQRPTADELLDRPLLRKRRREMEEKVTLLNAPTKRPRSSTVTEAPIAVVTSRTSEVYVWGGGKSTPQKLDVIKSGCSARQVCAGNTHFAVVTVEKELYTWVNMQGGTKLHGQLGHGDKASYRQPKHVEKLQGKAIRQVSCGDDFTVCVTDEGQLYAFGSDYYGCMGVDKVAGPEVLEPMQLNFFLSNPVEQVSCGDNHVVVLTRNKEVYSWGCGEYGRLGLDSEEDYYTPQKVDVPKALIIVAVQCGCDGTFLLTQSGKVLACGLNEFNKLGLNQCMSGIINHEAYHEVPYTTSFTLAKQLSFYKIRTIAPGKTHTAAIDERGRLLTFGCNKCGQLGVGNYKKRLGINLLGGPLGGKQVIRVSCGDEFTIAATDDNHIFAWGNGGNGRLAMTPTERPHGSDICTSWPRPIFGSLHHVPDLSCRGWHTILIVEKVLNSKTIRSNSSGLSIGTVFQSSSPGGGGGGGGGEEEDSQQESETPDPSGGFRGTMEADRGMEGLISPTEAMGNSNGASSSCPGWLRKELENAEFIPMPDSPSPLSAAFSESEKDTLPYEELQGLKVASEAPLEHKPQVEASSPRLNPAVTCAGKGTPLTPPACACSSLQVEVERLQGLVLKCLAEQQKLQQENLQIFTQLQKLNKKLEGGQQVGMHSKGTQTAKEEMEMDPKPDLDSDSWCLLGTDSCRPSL

Sequence of Sphingosine kinase 1 (Homo sapiens) (Q9NYA1 whole entry): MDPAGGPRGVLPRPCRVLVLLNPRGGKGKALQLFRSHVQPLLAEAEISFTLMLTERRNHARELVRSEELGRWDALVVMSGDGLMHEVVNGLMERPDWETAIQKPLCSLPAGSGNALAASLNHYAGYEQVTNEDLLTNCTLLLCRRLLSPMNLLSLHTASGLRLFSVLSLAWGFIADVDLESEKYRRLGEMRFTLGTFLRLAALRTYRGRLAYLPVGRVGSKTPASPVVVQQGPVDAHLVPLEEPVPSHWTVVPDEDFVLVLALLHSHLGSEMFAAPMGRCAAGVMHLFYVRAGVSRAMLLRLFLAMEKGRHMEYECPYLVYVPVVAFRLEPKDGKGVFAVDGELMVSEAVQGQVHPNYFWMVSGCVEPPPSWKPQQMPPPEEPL

In the case of `NS(=O)(=O)c1ccc(N/N=C2\C(=O)Nc3ccc(C(=O)NCc4ccncc4)cc32)cc1`, the inhibition [1] was 0.35%, the inhibition [2] was 2.9% and the inhibition [3] was -0.04%. The inhibition [4] was 4.7%, the inhibition [5] was 13.1% and the inhibition [6] was 2.72%. It also gave an inhibition [7] of 0.67%, an inhibition [8] of 5.86% and an inhibition [9] of 5.23%. It also gave an inhibition [10] of 14.4%, an inhibition [11] of 49.1% and an inhibition [12] of 1.96%. It also gave an inhibition [13] of 4.03%, an inhibition [14] of 4.39% and an inhibition [15] of 3.78%. The inhibition [16] was 3.86%, the inhibition [17] was 5.08% and the inhibition [18] was 3.8%. For the same molecule, the inhibition [19] was 4.4% and the inhibition [20] was 9.13%.

Reference: ChEMBL document CHEMBL1961873, “Compounds: GSK PKIS; Assays: Nanosyn kinase panel” (2012)
